Sampled rows, rich in hits. Any-hit rate of the full collection: about 7.3%.
SMN2 splice up = enhancers of SMN2 splice variant expression; HEK293 SMN2-luciferase splicing reporter, luminescence, 30-36 h; Potency, µM (titrated, usually from 46.1 µM), without a hit: at the top dose activity change, positive = activation, usual class: activators; 2.8% of 210,000 active; AID 1458; also: % of control where 0% means no effect; nearly all actives have a fitted effect of over 55% in size
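HEK293 cells carry an SMN2 minigene-luciferase reporter in which exon 7 inclusion puts luciferase in frame. Cells were seeded at 2000 cells/well, attached for 10-12 hours, then exposed to compounds for 30-36 hours at 37C before ONE-Glo luminescence.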
Rab9 prom act = Rab9 promoter activation; 2.8% of 320,000 active; Potency, µM (top dose mostly 9.22 µM), for the others: at the top dose activation, negative = inhibition, usual class: activators; Huh7 Rab9 promoter-luciferase reporter, luminescence, 24 h; AID 485297; also: % of control where 0% means no effect; nearly all actives have a fitted effect of over 60% in size
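Huh7 cells stably carrying Rab9 promoter–luciferase reporter, plated 1500 cells/well, compound added after 2 h and incubated 24 h at 37 °C; luciferase luminescence then read after 10 min with detection reagent.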
p53 reactivator = mutant p53 re-activation in reporter cells; Potency, µM (series often up to 92.2 µM), for the others: top-dose activity change, positive = activation, most hits filed as activators; 0.063% of 320,000 active; AID 504706; H1299 p53-A138V BP100-luciferase reporter, luminescence, 24 h; also: % of control where 0% means no effect; nearly all actives have a fitted effect of over 45% in size
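H1299 (p53-null), stable ts p53-A138V + BP100-Luc; 1000 cells/well, Opti-MEM/10% FBS; cpd 4 pt, 1:5; 24 h, 37 deg C, 5% CO2; detection reagent 10 min RT; luminescence.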
ELG1 genotox = genotoxicity induction in ELG1-luciferase HEK293T cells | 1.3% of 330,000 active | AID 504466 | Potency, µM (series often up to 46 µM), inactives show top-dose activity change, positive = activation, actives largely listed as activators | HEK293T ELG1-luciferase reporter, luminescence, 16 h; also: % of control where 0% means no effect; nearly all actives have a fitted effect of over 60% in size
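Genotoxicity was scored as increased ELG1-luciferase reporter signal, measured by ONE-Glo luminescence (30 min, room temperature). Compound or vehicle exposure of the HEK293T reporter cells lasted 16 hr at 37°C.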
FLuc counter = inhibits or activates purified firefly luciferase, miR-21 counter-screen | Potency, µM (series often up to 57.5 µM), for the others: at the highest dose activity change, negative = inhibition, hits mostly inhibitors | purified FLuc, Km substrates, luminescence inhibition | 6.9% of 360,000 active | P08659 | AID 588342;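 also: plate controls were vehicle for no effect and reference inhibitor for full effect; nearly all actives have a fitted effect of over 55% in size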
Target sequence (P08659 whole entry, looked up): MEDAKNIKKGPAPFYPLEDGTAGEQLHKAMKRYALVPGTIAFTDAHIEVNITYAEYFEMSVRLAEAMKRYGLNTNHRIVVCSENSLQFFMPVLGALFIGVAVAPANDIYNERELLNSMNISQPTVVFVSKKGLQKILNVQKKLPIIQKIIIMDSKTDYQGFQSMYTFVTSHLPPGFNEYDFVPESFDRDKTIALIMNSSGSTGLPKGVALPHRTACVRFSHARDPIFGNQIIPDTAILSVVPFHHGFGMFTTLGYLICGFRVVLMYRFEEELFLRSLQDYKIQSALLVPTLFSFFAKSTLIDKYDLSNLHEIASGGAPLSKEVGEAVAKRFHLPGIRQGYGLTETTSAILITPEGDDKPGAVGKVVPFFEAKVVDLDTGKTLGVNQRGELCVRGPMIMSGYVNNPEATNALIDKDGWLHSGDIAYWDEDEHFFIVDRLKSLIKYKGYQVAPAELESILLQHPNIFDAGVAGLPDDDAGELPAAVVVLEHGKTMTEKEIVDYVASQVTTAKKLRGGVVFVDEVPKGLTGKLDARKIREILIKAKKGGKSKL
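Purified P. pyralis luciferase (10nM final) with 10uM D-luciferin and 10uM ATP (Km levels) in 50mM Tris acetate pH 7.5, 10mM Mg acetate, 0.01% Tween-20, 0.05% BSA; qHTS 6-point titration, ~60 µM downward; luminescence read.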
NPC1 promoter act = activates the NPC1 promoter. Huh7 NPC1 promoter luciferase reporter, 24 h. Potency, µM (highest dose often 9.22 µM), for the others: at the top dose activation, actives largely listed as activators. 2.4% of 320,000 active; also: % of control where 0% means no effect; nearly all actives have a fitted effect of over 60% in size
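Compounds in DMSO were transferred onto Huh7 NPC1-luciferase reporter cells pre-incubated 2 h; after 24 h at 37 °C, Amplite reagent was dispensed and luminescence recorded 10 min later.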
The depositor's hits bear a star. Calls follow the shape of the dose curve; as a rule, active = well fitted curve in the direction sought with a large enough effect; inconclusive = small, poorly fitted or top-dose-only effect, or another doubt; inactive = no such curve, though single readings can be large; an effect the other way counts as inactive or inconclusive. Potency is read from the fitted curve at half-maximal effect.

Cc1ccc(N/N=C/c2ccncc2)cc1 was read as Rab9 prom act 3.16µM*, p53 reactivator inconclusive, ELG1 genotox inconclusive, FLuc counter 12µM* and NPC1 promoter act inconclusive.
Screening COC(=O)c1ccccc1NC(=O)c1cc2ccccc2o1 returned Rab9 prom act inconclusive, ELG1 genotox -0.7%, FLuc counter 13.5µM* and NPC1 promoter act inconclusive.
`COc1cccc(/C=C/C(=O)c2ccc3c(c2)OCCO3)c1OC` gave Rab9 prom act inconclusive, ELG1 genotox inconclusive, FLuc counter 0.757µM* and NPC1 promoter act 3.16µM*.
CCCc1ccc(-c2cc(C(=O)NC3=NCCS3)c3ccccc3n2)cc1 was read as Rab9 prom act 4.47µM*, p53 reactivator inconclusive, ELG1 genotox inconclusive, FLuc counter 0.338µM* and NPC1 promoter act 1.12µM*.
Screening CCc1nnc2c(N3CCN(c4cccc(C)c4)C(C)C3)nc3ccccc3n12 (configuration not stated) returned FLuc counter 2.6%.
`CCOC(=O)c1[nH]c(C)c(CCC(=O)NCc2ccc(N(C)C)cc2)c1C` gave FLuc counter 1.6%.
Screening COc1ccc(NC(c2ccc(F)cc2)c2nnc(-c3ccccc3Cl)o2)cc1Cl (configuration not stated) returned SMN2 splice up -24.7% and FLuc counter 0.5%.
For O=C(O)c1cccc(-c2ccc(/C=c3/sc4nc5ccccc5n4c3=O)o2)c1 the results were Rab9 prom act 28.5%, p53 reactivator 14.3%, ELG1 genotox 6.0%, FLuc counter 9.53µM* and NPC1 promoter act 25.4%.
Screening COC(=O)c1c(-c2ccc(F)cc2)csc1NC(=O)c1ccco1 returned SMN2 splice up -0.6%, Rab9 prom act 2.24µM*, p53 reactivator 10.7%, ELG1 genotox 17.6%, FLuc counter 7.57µM* and NPC1 promoter act inconclusive.
Screening O=c1cccccc1NN=C1CCCCCC1 returned Rab9 prom act 3.16µM*, p53 reactivator inconclusive, ELG1 genotox 14.6µM*, FLuc counter 6.01µM* and NPC1 promoter act 2.24µM*.
`COc1ccc(N/C=C\C(=O)c2ccc(Br)cc2)cc1OC` gave SMN2 splice up inconclusive, Rab9 prom act inconclusive, p53 reactivator 14.1%, ELG1 genotox 14.9%, FLuc counter inconclusive and NPC1 promoter act inconclusive.
For O=C(CN1C(=O)S/C(=C/C=C/c2ccccc2)C1=O)Nc1ccc(C(=O)O)cc1 the results were SMN2 splice up 11.1%, Rab9 prom act -6.7%, p53 reactivator 17.6%, ELG1 genotox 8.8%, FLuc counter 4.78µM* and NPC1 promoter act -5.3%.
Cc1cccc(NC(=O)CCCCCn2c(=O)[nH]c3ccsc3c2=O)c1 was read as SMN2 splice up 0.4% and FLuc counter -13.6%.
CC(=O)C(C)Oc1ccc2c3c(c(=O)oc2c1)CCCC3 (configuration not stated) was read as SMN2 splice up -3.9%, Rab9 prom act 24.2%, p53 reactivator 24.7%, ELG1 genotox inconclusive, FLuc counter 15.1µM* and NPC1 promoter act 22.1%.
CCOC(=O)c1c(NC(=O)c2nc(S(C)(=O)=O)ncc2Cl)sc(C(C)=O)c1C was read as SMN2 splice up 0.3% and FLuc counter -19.2%.
Screening CN(C)/C=N/c1sc2c(c1C#N)CCCC2 returned SMN2 splice up -28.2%, Rab9 prom act 26.4%, p53 reactivator -1.5%, ELG1 genotox 14.9%, FLuc counter inconclusive and NPC1 promoter act 21.9%.
`O=C(Nc1ccc(F)cc1)c1ccc2ncsc2c1` gave Rab9 prom act 3.55µM*, p53 reactivator 19.5%, ELG1 genotox inconclusive, FLuc counter 23.9µM* and NPC1 promoter act 2.24µM*.
C=CCOc1ccc(/C=C2\SC(=Nc3cccnc3)NC2=O)cc1 was read as Rab9 prom act 1.1%, p53 reactivator 5.3%, ELG1 genotox 8.6%, FLuc counter 7.57µM* and NPC1 promoter act -3.0%.
COc1cccc([C@@H]2Oc3ccc(OC)cc3C(=O)[C@H]2OC(=O)NCCc2ccc(OC)c(OC)c2)c1 was read as SMN2 splice up 11.2µM*.
Screening Cc1cc(C(=O)N/N=C/c2ccc(C)s2)n[nH]1 returned Rab9 prom act 3.16µM*, p53 reactivator inconclusive, ELG1 genotox inconclusive, FLuc counter inconclusive and NPC1 promoter act 3.98µM*.
CC(=O)N1C(O)CC(C)N1c1ccccc1 (configuration not stated) was read as SMN2 splice up inconclusive, Rab9 prom act 2.2%, p53 reactivator 5.8%, ELG1 genotox 1.4%, FLuc counter 0.2% and NPC1 promoter act 0.8%.
For COc1ccc2nc3sc(C(=O)NCCCN4CCc5ccccc5C4)cc3cc2c1 the results were SMN2 splice up 1.0%, Rab9 prom act 9.7%, p53 reactivator 27.8%, ELG1 genotox 3.1%, FLuc counter 19µM* and NPC1 promoter act -0.2%.
Screening NC(=O)c1ccccc1NC(=O)Nc1cccc(Cl)c1 returned SMN2 splice up 11.9%, Rab9 prom act -7.6%, p53 reactivator -3.4%, ELG1 genotox 8.2%, FLuc counter 15.1µM* and NPC1 promoter act 0.6%.
Screening COCCSc1nnc(NC(=O)CSc2ccccc2)s1 returned SMN2 splice up 4.6%, Rab9 prom act 12.1%, p53 reactivator 6.8%, ELG1 genotox 3.4%, FLuc counter -4.8% and NPC1 promoter act 8.7%.
Screening Cc1nc(-c2ccccc2)sc1C(=O)CSc1ccc(Cl)cc1 returned SMN2 splice up 3.3%, Rab9 prom act 4.0%, p53 reactivator 5.1%, ELG1 genotox 0.8%, FLuc counter -11.6% and NPC1 promoter act 0.6%.
O=C1C(c2ccnc3ccccc23)=C(O)c2ccccc21 was read as SMN2 splice up 0.398µM*, Rab9 prom act inconclusive, p53 reactivator inconclusive, ELG1 genotox inconclusive, FLuc counter 0.107µM* and NPC1 promoter act 2.51µM*.
Screening O=C(COc1ccc(Br)cc1)Nc1ccc(NC(=O)c2ccccc2)cc1 returned Rab9 prom act 17.5%, p53 reactivator -3.5%, ELG1 genotox 16.7%, FLuc counter 0.4% and NPC1 promoter act 24.1%.
`O=C(O)c1cc2ccccc2cc1Nc1ccccc1` gave Rab9 prom act 2.7%, p53 reactivator -5.4%, ELG1 genotox -2.1%, FLuc counter -8.3% and NPC1 promoter act -4.9%.
`Cc1cc(C(=O)CSc2nnnn2C)c(C)n1-c1cccc(F)c1` gave SMN2 splice up 12.6µM*, Rab9 prom act 1.26µM*, p53 reactivator inconclusive, ELG1 genotox inconclusive, FLuc counter 7.57µM* and NPC1 promoter act 3.98µM*.

Bioassay records: PubChem BioAssay, National Center for Advancing Translational Sciences (NCATS)
